In PubChem BioAssay (NCATS):
Inconclusive results are not listed. Calls of active or inactive are those of the source. Unless noted, calls follow the shape of the dose curve; as a rule, active = well fitted curve in the direction sought with a large enough effect; inconclusive = small, poorly fitted or top-dose-only effect, or another doubt; inactive = no such curve, though single readings can be large; an effect the other way counts as inactive or inconclusive.

Columns and labels:
[1] = AP1 Signaling Pathway (AID 357; active = well fitted curve in either direction with a large enough effect, not every such curve was filed as active; also: % is scaled to controls: 0 for no effect and ±100 for the full control effect); conditions: ME-180 AP-1-bla reporter, EGF-induced, beta-lactamase ratio, 5 h; at 38 µM (top of the series)
In short: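 ME-180 cells with beta-lactamase reporter under AP-1 response element, stimulated with EC50 EGF; compounds tested in titration series, 5 h at 37 °C. CCF4 substrate added 2.5 h at room temperature; 460/530 nm emission ratio gave %activity and AC50.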

[2] = target: Cytochrome P450 1A2 (Homo sapiens) (UniProt P05177); experiment: p450-cyp1a2 (AID 410; calls by dose curve;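 also: -100% = full effect of reference inhibitor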)
In short: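 20nM CYP1A2 with 100uM Luciferin-ME (at Km) in 100mM KPO4; compound preincubated 10 min, NADPH regeneration added, 60 min at room temperature. Luciferin quantified by luminescence after detection reagent; normalized to 57 uM furafylline.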

[3] = NFAT Signaling Pathway (AID 444; active = well fitted curve in either direction with a large enough effect, not every such curve was filed as active;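 also: carbachol stimulus at about its EC50 of 1 µM final; % is scaled to controls: 0 for no effect and ±100 for the full control effect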); conditions: Jurkat NFAT-bla M1, carbachol, beta-lactamase ratio, 5 h; at 38 µM (top of the series)
In short: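 Jurkat cells with NFAT-driven β-lactamase reporter and co-expressed M1 receptor, stimulated with carbachol (final 1 uM, ~EC50), compound titration, 5 h at 37 °C. CCF4 loaded 1 h at RT; 460/530 nm ratio gave %activity and AC50.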

[4] = Stat Signaling Pathway (AID 446; active = well fitted curve in either direction with a large enough effect, not every such curve was filed as active;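 also: ME-180 cervical cancer cells given 40 pM IL-6 alongside compound; SIE-controlled beta-lactamase reporter measured as 460/530 nm FRET emission ratio; % is scaled to controls: 0 for no effect and ±100 for the full control effect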); conditions: ME-180 SIE beta-lactamase reporter, IL-6 stimulated, 5 h; at 38 µM (top of the series)
In short: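 ME-180 SIE-bla cells; overnight plating; cpd + IL-6 40 pM, 5 h, 37 C; LiveBLAzer 2.5 h RT; 460/530 nm emission ratio. Normalized to 300 pM IL-6 and 125 nM JAK inhibitor controls.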

[5] = target: Glucocorticoid receptor (Homo sapiens) (UniProt P04150); experiment: GR-GFP Redistribution (AID 450;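 active = compounds whose dose series gives a full or clear partial fitted curve of increased nuclear translocation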; also: potency is read from the fitted curve at half-maximal effect); conditions: U2OS GR-GFP nuclear translocation, laser cytometry, 2 h
[6] = target: Glucocorticoid receptor (Homo sapiens) (UniProt P04150); experiment: GR-EFC Redistribution (AID 451; calls by dose curve; also: potency is read from the fitted curve at half-maximal effect); conditions: CHO-K1 GR-EFC translocation, beta-gal luminescence, 2 h
In short: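 CHO-K1 cells expressing nuclear EA and GR-ED fragments of b-gal; compounds titrated up to 46 uM final, 2 h at 37 C. GR nuclear translocation read as complemented b-gal luminescence after 1 h RT detection.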

[7] = target: Mitogen-activated protein kinase 10 (Mus musculus) (UniProt Q61831); experiment: JNK3 AlphaScreen Assay (AID 530; active = well fitted curve in either direction with a large enough effect, not every such curve was filed as active;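 also: kinase came from lysate of stimulated human HepG2 cells; signal reports phosphorylation of biotinylated GST-cJun 1-79 at Ser73 with 10 µM ATP; % is scaled to controls: 0 for no effect and ±100 for the full control effect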)
In short: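 Pre-activated (IL-1β/TNFα) JNK3 in HepG2 lysates phosphorylates biotin-GST-cJun(1-79), 10 uM ATP; anti-phospho-cJun(Ser73) AlphaScreen read at room temperature, pH 7.6 Tris buffer. Compounds pre-incubated 15 min as titrations.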

[8] = target: 3',5'-cyclic-AMP phosphodiesterase 4B (Homo sapiens) (UniProt Q07343); experiment: qHTS Assay for Inhibitors of PDE-IV (AID 607; active = well fitted activation curve with a large enough effect in the main read-out, with a control signal flat, not every such curve was filed as active; also: % of control where 0% means no effect)
In short: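 ACTOne HEK293 cells carry a modified cAMP-gated CNG channel and express endogenous PDE4; plated 1000 cells/well, compounds up to 22.9 uM final. Membrane-potential dye fluorescence (ex 535/em 590) was read; parental cells received 10 uM forskolin + 100 uM RO 20-1724.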

[9] = target: Guanine nucleotide-binding protein G(i) subunit alpha-1 (Homo sapiens) (UniProt P63096); experiment: qHTS Assay for Inhibitors of RGS12 GoLoco Motif Activity (Green Fluorophore) (AID 879);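 also: 0% = labeled peptide with Gαi1 and full inhibition = labeled peptide alone without protein; negative values mean loss of peptide binding seen as reduced polarization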
In short: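 Fluorescence polarization assay: 50 nM Gαi1 with 10 nM FITC-labeled RGS12 GoLoco peptide in 10 mM Tris pH 7.5, 150 mM NaCl, 0.1 mM GDP, 0.05% NP40, 10 min at room temperature with compound.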

[10] = target: Cytochrome P450 2C9 (Homo sapiens) (UniProt P11712); experiment: qHTS Assay for Inhibitors and Substrates of Cytochrome P450 2C9 (AID 883); also: % is scaled to controls: 0 for no effect and ±100 for the full control effect; nearly all actives have a fitted effect of over 60% in size
In short: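 Signal: luciferase luminescence reporting luciferin produced by CYP2C9. Conditions: 10nM enzyme, Luciferin-H 100uM at KM, 25mM KPO4, 37C, 60 min NADPH-driven reaction. Reference: 57uM sulphaphenazole as 100% inhibition.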

[11] = target: Cytochrome P450 3A4 (Homo sapiens) (UniProt P08684); experiment: qHTS Assay for Activators of Cytochrome P450 3A4 (AID 885); also: nearly all actives have a fitted effect of over 65% in size
In short: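 20nM CYP3A4 + 25uM Luciferin-PPXE (=KM), 200mM KPO4; cpd 10 min RT; NADPH regen, 60 min RT; stop w/ detection buffer, 20 min; luminescence. Normalized to 57 uM ketoconazole.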

[12] = qHTS Assay for Identification of Small Molecule Agonists for Thrombopoietin (TPO) Signaling Pathway (AID 917); also: % is scaled to controls: 0 for no effect and ±100 for the full control effect
In short: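 Murine Ba/F3 cells expressing human TPO receptor and GPIIb-promoter luciferase, IL-3-starved overnight, given compound plus TPO at 26 pM (EC50). After 24 h at 37 C, 5% CO2, luminescence read.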

[13] = target: Pyruvate kinase (Leishmania mexicana) (UniProt Q27686); experiment: qHTS Validation Assay for Inhibitors of Leishmania Mexicana Pyruvate Kinase (AID 945);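 also: 0% = DMSO only neutral control wells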
In short: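 An endpoint luciferase assay: 0.2 nM LmPYK E451W turns over 0.5 mM PEP with 0.1 mM ADP for 1 h at room temperature, pH 7.2, before PKLight addition. Values are normalized to DMSO-only wells.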

[14] = target: Pyruvate kinase PKM (Homo sapiens) (UniProt P14618); experiment: qHTS Assay for Activators of Human Muscle Pyruvate Kinase (AID 954; active = well fitted curve in the direction sought with a large enough effect, not every such curve was filed as active;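 also: 0% = uninhibited enzyme and -100% = no enzyme or full thiadiazolimine inhibition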)
In short: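 Luminescence from a luciferase ATP-detection/stop reagent reported PKM2 activity. Reactions contained 0.1 nM purified human enzyme, 0.5 mM PEP, 0.1 mM ADP and 7 mM MgCl2 at pH 7.2, run 1 h at RT.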

[15] = target: Alpha-galactosidase A (Homo sapiens) (UniProt P06280); experiment: Counterscreen for Glucocerebrosidase Inhibitors: qHTS Assay for Human alpha-Galactosidase at pH 4.5 (AID 992); also: 0% is about no effect
In short: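 Enzyme at 2 nM final was combined with compound (0.7 nM to 77 uM) and 80 uM 4-methylumbelliferyl alpha-D-galactopyranoside in 50 mM citric acid, 0.005% Tween-20, pH 4.5. After 20 min at room temperature, fluorescence was read (Ex 365/Em 440 nm); AC50 came from Hill fits.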

[16] = target: alpha-glucosidase (Oryza sativa, rice) (UniProt Q653V4); experiment: Counterscreen for Glucocerebrosidase Inhibitors: qHTS Assay for Rice alpha-Glucosidase at pH 5.0 (AID 997);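 also: 0% = full activity with enzyme and -100% = basal without enzyme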
In short: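 Rice alpha-glucosidase (4 nM final) with 400 uM 4-methylumbelliferyl-alpha-D-glucopyranoside in citrate buffer pH 5.0, 20 min at room temperature, stopped at pH 10; fluorescence 365/440 nm, compounds 0.7 nM–77 uM, AC50 from Hill fits.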

[17] = Validation of Assay for Modulators of Lamin A Splicing (AID 1459; active = well fitted curve in the direction sought with a large enough effect in the signal ratio; the % refers to the signal ratio;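 also: cells exposed to compound for two days before reading; 0% is about no effect; ratio rise marks activators and ratio drop marks inhibitors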)
In short: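 S3 HeLa stably expressing lamin A-EGFP splicing minigene and DsRed2, 600 cells/well in Opti-MEM with 2% FBS, treated 48 h at 37C; laser-scanning cytometry gives GFP/RFP total intensity ratio; ancitabine positive control, 0.5% DMSO vehicle.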

[18] = target: DNA repair nuclease/redox regulator APEX1 (Homo sapiens) (UniProt P27695); experiment: qHTS Validation Assay for Inhibitors of the Human Apurinic/apyrimidinic Endonuclease 1 (APE1) (AID 1705)
In short: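 Fluorogenic double-stranded THF abasic-site substrate (5'-TAMRA/3'-BHQ-2), 50 nM final. Enzyme preincubated with compound 15 min at room temperature, then substrate added. Kinetic fluorescence (ex 525/em 598 nm) read three times at 60 s intervals; activity taken as third-minus-first read difference.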

[19] = Counterscreen for APE1 Inhibitors: Fluorescent Dye Displacement Validation Assay (AID 1707);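 also: plate controls were ThO with dsDNA and no compound for no effect and ThO without dsDNA for full effect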
In short: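 Thiazole Orange displacement from dsDNA: 250 nM ThO with 50 nM TAMRA-labelled abasic-site (tetrahydrofuran) duplex in 50 mM Tris-HCl pH7.5, 50mM NaCl, 2 mM MgCl2, 0.01% Tween-20. Loss of endpoint fluorescence (ex 480 nm, em 540 nm) flags DNA binders.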

Sequence of Glucocorticoid receptor (Homo sapiens) (P04150 whole entry, looked up, the tested form may be a part): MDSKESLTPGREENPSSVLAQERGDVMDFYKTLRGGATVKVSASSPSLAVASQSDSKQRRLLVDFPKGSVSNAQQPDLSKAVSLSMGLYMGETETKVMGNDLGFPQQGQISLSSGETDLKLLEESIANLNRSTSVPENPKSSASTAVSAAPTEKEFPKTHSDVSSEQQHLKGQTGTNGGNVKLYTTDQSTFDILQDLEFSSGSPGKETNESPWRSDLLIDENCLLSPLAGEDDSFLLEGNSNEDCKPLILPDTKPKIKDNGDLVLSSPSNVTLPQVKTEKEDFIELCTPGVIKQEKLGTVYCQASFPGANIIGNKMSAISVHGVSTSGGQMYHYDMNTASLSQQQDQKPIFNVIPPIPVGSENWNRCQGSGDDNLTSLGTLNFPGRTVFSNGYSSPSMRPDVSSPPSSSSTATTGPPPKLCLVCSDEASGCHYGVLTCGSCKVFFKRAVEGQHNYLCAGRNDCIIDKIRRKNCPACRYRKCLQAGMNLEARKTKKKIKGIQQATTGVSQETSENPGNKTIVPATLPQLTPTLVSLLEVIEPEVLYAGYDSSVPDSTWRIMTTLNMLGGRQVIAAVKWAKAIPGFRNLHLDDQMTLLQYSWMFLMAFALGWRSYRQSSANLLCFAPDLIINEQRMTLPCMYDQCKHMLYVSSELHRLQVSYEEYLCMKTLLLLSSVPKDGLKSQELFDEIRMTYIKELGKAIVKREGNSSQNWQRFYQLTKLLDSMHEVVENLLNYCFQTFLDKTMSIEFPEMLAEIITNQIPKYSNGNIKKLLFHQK
Sequence of 3',5'-cyclic-AMP phosphodiesterase 4B (Homo sapiens) (Q07343 whole entry, looked up): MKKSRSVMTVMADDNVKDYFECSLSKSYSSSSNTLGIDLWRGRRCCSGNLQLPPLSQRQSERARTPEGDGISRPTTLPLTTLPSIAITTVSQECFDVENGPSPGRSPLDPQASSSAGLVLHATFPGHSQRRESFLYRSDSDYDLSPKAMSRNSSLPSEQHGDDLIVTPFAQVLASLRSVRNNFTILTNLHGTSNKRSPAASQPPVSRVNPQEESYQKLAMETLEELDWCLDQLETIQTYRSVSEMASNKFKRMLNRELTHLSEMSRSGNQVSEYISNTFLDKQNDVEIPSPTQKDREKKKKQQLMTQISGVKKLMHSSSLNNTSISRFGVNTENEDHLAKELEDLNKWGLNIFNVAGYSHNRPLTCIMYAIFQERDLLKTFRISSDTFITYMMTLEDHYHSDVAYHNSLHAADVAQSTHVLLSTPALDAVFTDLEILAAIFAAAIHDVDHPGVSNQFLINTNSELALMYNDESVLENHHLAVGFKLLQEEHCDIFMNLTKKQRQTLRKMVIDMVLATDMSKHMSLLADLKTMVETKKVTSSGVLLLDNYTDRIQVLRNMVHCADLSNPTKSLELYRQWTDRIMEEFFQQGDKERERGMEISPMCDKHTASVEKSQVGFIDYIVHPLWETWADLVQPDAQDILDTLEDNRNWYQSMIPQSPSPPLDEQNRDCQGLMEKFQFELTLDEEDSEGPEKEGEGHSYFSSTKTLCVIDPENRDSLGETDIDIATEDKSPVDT
Sequence of Cytochrome P450 3A4 (Homo sapiens) (P08684 whole entry, looked up): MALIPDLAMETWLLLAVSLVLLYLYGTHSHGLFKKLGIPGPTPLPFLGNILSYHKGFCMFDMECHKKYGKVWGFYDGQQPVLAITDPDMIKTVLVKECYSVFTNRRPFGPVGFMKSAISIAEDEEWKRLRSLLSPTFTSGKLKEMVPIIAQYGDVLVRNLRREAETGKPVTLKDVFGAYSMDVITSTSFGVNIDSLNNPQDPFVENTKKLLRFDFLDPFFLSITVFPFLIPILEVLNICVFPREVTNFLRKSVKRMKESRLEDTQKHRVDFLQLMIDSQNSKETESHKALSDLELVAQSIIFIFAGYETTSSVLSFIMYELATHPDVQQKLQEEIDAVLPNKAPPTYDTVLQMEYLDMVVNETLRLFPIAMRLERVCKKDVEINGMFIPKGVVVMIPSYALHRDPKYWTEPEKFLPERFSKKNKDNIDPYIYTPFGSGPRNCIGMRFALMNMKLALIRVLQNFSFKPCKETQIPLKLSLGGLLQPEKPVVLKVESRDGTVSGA
Sequence of Cytochrome P450 1A2 (Homo sapiens) (P05177 whole entry, looked up): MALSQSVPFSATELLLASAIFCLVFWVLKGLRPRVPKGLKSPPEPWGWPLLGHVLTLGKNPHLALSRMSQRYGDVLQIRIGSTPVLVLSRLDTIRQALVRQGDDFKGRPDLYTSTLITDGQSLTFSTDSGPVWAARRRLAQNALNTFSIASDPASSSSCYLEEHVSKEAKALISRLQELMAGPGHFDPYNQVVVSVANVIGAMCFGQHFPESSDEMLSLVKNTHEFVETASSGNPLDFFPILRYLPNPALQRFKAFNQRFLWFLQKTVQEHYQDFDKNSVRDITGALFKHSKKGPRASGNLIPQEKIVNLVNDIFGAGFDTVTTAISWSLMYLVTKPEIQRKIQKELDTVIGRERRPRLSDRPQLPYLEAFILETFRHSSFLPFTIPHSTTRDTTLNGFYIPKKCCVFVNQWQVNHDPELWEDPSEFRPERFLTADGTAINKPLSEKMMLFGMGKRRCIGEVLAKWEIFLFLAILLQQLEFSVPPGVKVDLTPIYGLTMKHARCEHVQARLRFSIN
Sequence of Cytochrome P450 2C9 (Homo sapiens) (P11712 whole entry, looked up): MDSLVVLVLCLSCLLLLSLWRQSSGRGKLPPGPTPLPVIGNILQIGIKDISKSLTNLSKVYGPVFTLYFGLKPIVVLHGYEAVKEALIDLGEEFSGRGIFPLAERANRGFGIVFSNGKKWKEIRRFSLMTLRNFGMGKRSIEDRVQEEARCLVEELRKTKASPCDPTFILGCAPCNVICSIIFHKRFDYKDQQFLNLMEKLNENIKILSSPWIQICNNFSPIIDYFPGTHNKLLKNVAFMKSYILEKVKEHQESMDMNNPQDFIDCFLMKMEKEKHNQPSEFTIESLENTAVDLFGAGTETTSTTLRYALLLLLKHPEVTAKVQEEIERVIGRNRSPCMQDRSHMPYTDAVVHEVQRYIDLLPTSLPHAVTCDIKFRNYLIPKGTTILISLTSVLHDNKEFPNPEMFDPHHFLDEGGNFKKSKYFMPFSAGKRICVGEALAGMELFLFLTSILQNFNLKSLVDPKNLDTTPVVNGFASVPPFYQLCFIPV
Sequence of Pyruvate kinase PKM (Homo sapiens) (P14618 whole entry, looked up): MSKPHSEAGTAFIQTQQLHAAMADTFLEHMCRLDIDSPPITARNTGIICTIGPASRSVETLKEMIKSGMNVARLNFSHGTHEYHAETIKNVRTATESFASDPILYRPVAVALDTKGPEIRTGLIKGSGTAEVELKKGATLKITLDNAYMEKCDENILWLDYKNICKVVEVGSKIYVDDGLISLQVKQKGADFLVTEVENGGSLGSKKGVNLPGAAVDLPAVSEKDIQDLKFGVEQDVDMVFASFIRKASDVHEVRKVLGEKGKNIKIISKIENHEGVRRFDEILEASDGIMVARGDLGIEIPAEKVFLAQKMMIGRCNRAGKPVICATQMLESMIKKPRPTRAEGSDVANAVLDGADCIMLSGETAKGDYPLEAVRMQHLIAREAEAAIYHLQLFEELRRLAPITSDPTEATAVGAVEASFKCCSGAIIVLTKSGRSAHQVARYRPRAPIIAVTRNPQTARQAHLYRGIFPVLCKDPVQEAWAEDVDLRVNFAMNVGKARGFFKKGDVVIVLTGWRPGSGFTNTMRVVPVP
Sequence of Alpha-galactosidase A (Homo sapiens) (P06280 whole entry, looked up): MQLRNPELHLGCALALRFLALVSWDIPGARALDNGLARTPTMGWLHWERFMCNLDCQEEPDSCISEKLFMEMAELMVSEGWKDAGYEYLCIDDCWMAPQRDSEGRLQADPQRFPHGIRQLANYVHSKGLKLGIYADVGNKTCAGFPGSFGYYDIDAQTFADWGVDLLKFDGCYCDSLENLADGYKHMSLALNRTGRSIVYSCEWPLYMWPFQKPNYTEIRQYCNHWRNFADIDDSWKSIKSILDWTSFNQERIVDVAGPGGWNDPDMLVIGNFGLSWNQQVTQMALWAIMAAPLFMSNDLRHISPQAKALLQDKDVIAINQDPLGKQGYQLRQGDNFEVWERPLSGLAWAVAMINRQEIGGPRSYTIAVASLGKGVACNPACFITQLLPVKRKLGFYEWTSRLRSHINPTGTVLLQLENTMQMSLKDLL
Sequence of DNA repair nuclease/redox regulator APEX1 (Homo sapiens) (P27695 whole entry, looked up): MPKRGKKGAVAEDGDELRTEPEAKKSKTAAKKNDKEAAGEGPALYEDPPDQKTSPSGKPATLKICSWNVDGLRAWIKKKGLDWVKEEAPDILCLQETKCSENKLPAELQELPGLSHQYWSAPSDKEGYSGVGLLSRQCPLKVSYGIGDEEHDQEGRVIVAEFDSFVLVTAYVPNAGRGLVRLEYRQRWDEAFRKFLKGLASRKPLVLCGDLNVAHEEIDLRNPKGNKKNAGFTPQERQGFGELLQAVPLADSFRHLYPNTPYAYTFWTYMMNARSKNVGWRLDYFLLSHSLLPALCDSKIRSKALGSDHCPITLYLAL
Sequence of Pyruvate kinase (Leishmania mexicana) (Q27686 2-499 E452W): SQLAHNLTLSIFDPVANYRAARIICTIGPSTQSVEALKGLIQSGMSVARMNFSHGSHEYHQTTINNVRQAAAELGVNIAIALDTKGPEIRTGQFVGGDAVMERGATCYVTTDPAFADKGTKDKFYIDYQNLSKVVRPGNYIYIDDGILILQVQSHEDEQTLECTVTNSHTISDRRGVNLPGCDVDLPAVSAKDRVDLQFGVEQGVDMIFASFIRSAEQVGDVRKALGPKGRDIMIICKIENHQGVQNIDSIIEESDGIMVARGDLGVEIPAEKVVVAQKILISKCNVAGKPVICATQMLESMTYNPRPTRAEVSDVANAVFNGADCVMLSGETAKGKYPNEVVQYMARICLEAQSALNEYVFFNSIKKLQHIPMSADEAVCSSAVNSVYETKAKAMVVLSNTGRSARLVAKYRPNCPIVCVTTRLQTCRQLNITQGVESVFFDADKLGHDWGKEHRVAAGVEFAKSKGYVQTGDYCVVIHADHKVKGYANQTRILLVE

COc1[nH]c2ccc(F)cc2c1C(=O)OCC1CCN(CCNS(C)(=O)=O)CC1
inactive: activity change, negative = inhibition [1] 1.52% | Potency [2] | activity change, negative = inhibition [3] 0.0444% | activity, negative = inhibition [4] 16.9% | Potency [5] > 46 µM | Potency [6] > 46 µM | Potency [7] | Potency [8] | outcome [9] | Potency [10] | Potency [11] | Potency [12] | Potency [13] | outcome [14] | outcome [15] | outcome [16] | outcome [17] | Potency [18] | Potency [19]
